From PubChem
Shown is part of a subset that was picked to be rich in hits.
Pf Dd2 growth: Plasmodium falciparum Dd2 growth inhibition. hit rate 4.3% among 120,000. Potency, µM (series often up to 28.9 µM), actives largely listed as inhibitors. AID 1347417. P. falciparum Dd2 growth, SYBR Green, 72 h; active = well fitted inhibition curve with a large enough effect; also: nearly all actives have a fitted effect of over 65% in size
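Readout: SYBR Green fluorescence, 485 nm excitation, 535 nm emission, after ~16 h lysis at 37C. Before that, Dd2-infected red cells (2.5% hematocrit) grew 72 h with compound, 29 uM top final concentration.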
A number is an active result; – = inactive; [ ] = remark or other dose.

SMILES | Pf Dd2 growth
COc1ccc(C(CC(=O)N2CCN(C)CC2)c2ccccc2)cc1 (stereo not drawn) | –
O=C(Nc1cccc(Cl)c1)C1=NO[C@@H]2CN(CCc3ccccc3)C[C@H]12 | –
O=C(c1ccccc1)N1CCC2(C1)C(=O)N(Cc1ccccc1)c1ccccc12 (stereo not drawn) | –
O=C(NCc1ccncc1)C1CN(Cc2cccc(Br)c2)CC12CCOCC2 (stereo not drawn) | 3.5µM
Cn1cc(CN2C[C@H](O)C[C@H]2c2nc(-c3cccc([N+](=O)[O-])c3)no2)c2ccccc21 | –
CCCCN1CC(Oc2ccccc2C(=O)NC2CC2)C1 | –
O=S(=O)(NCC1(COc2cnccn2)C[C@@H](O)[C@@H](O)C1)c1ccc(F)cc1 (stereo partly drawn) | –
COc1ccc(C2Cn3nnc(-c4nc(-c5ccc(C)cc5)no4)c3CO2)cc1 (stereo not drawn) | –
COc1ccc(-n2c(C(C)NC(=O)OCc3ccccc3)nc3cccnc32)cc1 (stereo not drawn) | –
C=CCNC(=O)c1c[nH]c2cccnc12 | –
COc1ccccc1CNC(=O)c1cc2cn(C(C)C)cc2s1 | –
CCCn1c(C)cnc1CC1CCN(C(=O)c2c(C)noc2C)CC1 | –
Cc1cc(NC(=O)Cn2c(-c3cccc(Cl)c3)nc(C)c(CCO)c2=O)no1 | –
CNC(=O)NC[C@H]1CCN(Cc2ccc(C#N)cc2)C[C@H]1N(C)C | –
Cc1ccc(Cl)cc1NC(=O)N1CCC(Oc2ncccc2C(=O)N2CCOCC2)C1 (stereo not drawn) | –
CC(C)CCN1CCNC(=O)C1CC(=O)N(Cc1cnn(C)c1)C1CC1 (stereo not drawn) | –
Cc1cccc(NC(=O)NCC2CCOCC2)c1C | –
CCn1c(C)c(C)c2cc(C(=O)NCCCN3CCCCC3)ccc21 | –
Cc1nc(CCCNC(=O)[C@H]2CCC[C@@H](O)C2)sc1C | –
CCNC(=O)N(C1CC1)C1CCOC2(CCN(C(=O)CC3CCCC3)CC2)C1 (stereo not drawn) | –
COc1ccc(N2Cc3c(NC4CCCC4)ncnc3N(C)CC2=O)cc1 | –
Cc1ccc(Cc2nc3ccccc3nc2SCC(=O)N2CCC(C)CC2)cc1 | 10µM
CCn1c(CN(C)C)nnc1C1CCN(C(=O)Cn2nc(C)cc2N)CC1 | –
O=C(O)C1CC2(CCN(C(=O)Cc3ccc4c(c3)OCO4)CC2)CN1 (stereo not drawn) | –
CCOC(=O)C[C@@H]1C[C@@H](C(C)C)[C@H](CNC(=O)C2CC2)C=C1C | –
SMILES | Pf Dd2 growth
CCOC(=O)C1CCN(C(=O)CN2c3ccc(CC)cc3-c3ccccc3S2(=O)=O)CC1 | –
CN1CC2(CCN(Cc3ccccn3)CC2)CC1C(=O)N1CCOCC1 (stereo not drawn) | –
O=C(C1CCCC1)N1CCc2nc(-c3ccc(Cl)cc3)nc(-c3ccccc3)c2C1 | –
CC(C)N1CCN(C2CCOC3(CCN(S(=O)(=O)c4ccccc4)CC3)C2)CC1 (stereo not drawn) | –
CCc1nc2c(c(-c3ccc(Cl)cc3)n1)CCN(C(=O)c1ccccn1)CC2 | –
O=C(NCCCN1CCCCC1)c1ccc2c(c1)sc1nc(-c3ccc(F)cc3)cn12 | 2.8µM
CNC(=O)[C@@H]1C[C@H](Oc2cccnc2)CN1C(=O)c1n[nH]c2ccccc12 | –
COc1ccc(Cl)cc1NC(=O)Cn1nc(C(F)(F)F)c2c1CCCC2 | –
Cc1ccc(C(=O)Nc2nc3ccc(S(=O)(=O)N4CCCC4)cc3s2)cc1 | –
CCOc1ccccc1CN1CCc2nc(N3CCOCC3)[nH]c(=O)c2CC1 | –[5.79 µM]
O=C(COc1ccc(Cl)cc1)Nc1cccc(-c2nnc3n2CCCC3)c1 | 3.2µM
COc1ccccc1OCCCn1c(C2CC(=O)N(c3ccccc3Cl)C2)nc2ccccc21 (stereo not drawn) | –
COCCN1CCC(N2CCN(C(=O)c3cc(C)ccc3C)CC2)C1=O (stereo not drawn) | –
CCOc1ccc(NC(=O)c2c(NCc3ccc(C)o3)sc3c2CCCCC3)cc1 | 11µM
CS(=O)(=O)N1CCCC1c1noc(CCC(=O)NC2CC2)n1 (stereo not drawn) | –
O=C(NCCC1CCN(C(=O)Nc2cc(F)ccc2F)CC1)c1ccccc1 | –
CC(=O)c1cccc(-n2c(=O)c3c4c(sc3n(Cc3ccccc3Cl)c2=O)CN(C(C)=O)CC4)c1 | –
CS(=O)(=O)N1CCc2ccc(C(=O)N3CCN(Cc4ccc5c(c4)OCO5)CC3)cc21 | –
Cc1noc(-c2ccn3c(CNC(=O)c4ccccc4Cl)nnc3c2)n1 | 0.28µM
CCCn1cnc2c1CN(S(=O)(=O)c1cccc(C(F)(F)F)c1)[C@H](C(=O)OC)C2 | –
C[C@]1(CO)C2CC[C@@H](O)[C@@H](CC(=O)NCc3cccs3)[C@]2(C)CC[C@H]1OC(=O)NC1CCCCC1 (stereo partly drawn) | 11µM
CCCN(CCC)CCCNC(=O)C1CCN(c2nc3ccc(CC)cc3s2)CC1 | 7.1µM
Cc1ccc(S(=O)(=O)Nc2ccc(C)n(CC(=O)NCc3ccccc3)c2=O)cc1 | –
